These are literature values, as cited in PubChem BioAssay AID977610.

Each structure is given as a SMILES string. About 3,600 (100%) of roughly 3,600 compounds were called active. The limit is not given here; nearly all actives have Ki up to about 18000 µM. So high a share suggests a set chosen from earlier hits. The list shows a part of the results.

The data set in a line: PubChem AID 977610. Conditions: PDB protein-ligand complexes, literature Ki.

Take `CS[C@@H](CCCC1C(=O)NC(N)NC1N)c1ccc(C(=O)N[C@@H](CCC(=O)O)C(=O)O)cc1` (stereo partly drawn): under “protein: Trifunctional purine biosynthetic protein adenosine-3, PDB entry 4ew2”, the Ki was 0.21 µM (active). As to `CS[C@H](CCCC1C(=O)NC(N)NC1N)c1ccc(C(=O)N[C@@H](CCC(=O)O)C(=O)O)cc1` (stereo partly drawn), under “protein: Trifunctional purine biosynthetic protein adenosine-3, PDB entry 4ew3”, the Ki was 0.18 µM (active). As for `NC(=O)[C@H]1CCCc2c1[nH]c1ccc(Cl)cc21`, the Ki (protein: NAD-DEPENDENT PROTEIN DEACETYLASE SIRTUIN-3, MITOCHONDRIAL, PDB entry 4bvb) is 33.4 µM (active). Regarding `CC(C)N(C[C@H]1O[C@@H](n2cnc3c(N)ncnc32)[C@H](O)[C@@H]1O)C1CC(CCc2nc3ccc(C(C)(C)C)cc3[nH]2)C1` (stereo partly drawn), the Ki (protein: Histone-lysine N-methyltransferase, H3 lysine-79 specific, PDB entry 4hra) is 8e-05 µM (active).

For the molecule `OC[C@H]1OCC[C@@H](O)[C@H]1O`, the Ki (protein: GALACTOCEREBROSIDASE, PDB entry 4ccd) is 32 µM (active).

`O=C(O)CCC(=O)O`: the Ki (protein: Delta-1-pyrroline-5-carboxylate dehydrogenase, mitochondrial, PDB entry 4lh2) was 58000 µM (active). Take `N[C@@H](CCCNC(=O)C[P+](O)(O)O)C(=O)O`: the Ki (protein: human ornithine transcarbamylase, PDB entry 1oth) is 0.1 µM (active). For the molecule `OC[C@@H]1[C@@H](O)[C@H](O)[C@@H](O)[C@@H]1NCc1ccc(Br)cc1`, the Ki (protein: strictosidine glucosidase, PDB entry 3zj8) is 127 µM (active).

Regarding `N[C@@H](c1ccc(-n2cccn2)cc1)[P+](O)(O)O`, the Ki is, setting by setting: (protein: M1 family aminopeptidase, PDB entry 4k5o) 104 µM (active); (protein: M17 leucyl aminopeptidase, PDB entry 4k3n) 0.011 µM (active). As for `NC(N)c1ccc([C@H](N)[P+](O)(O)O)cc1`, the Ki (protein: M1 family aminopeptidase, PDB entry 4k5p) was 345 µM (active). For the molecule `NC(N)Nc1ccc([C@H](N)[P+](O)(O)O)cc1`, under “protein: M1 family aminopeptidase, PDB entry 4k5n”, the Ki is 127 µM (active).

Consider `NC(N)Nc1ccc(C=O)cc1`, for which the Ki (protein: Bovine beta trypsin, PDB entry 1gbt) is 10000 µM (active). `C=CCNC(=O)[C@@H](NC(=O)[C@@](O)(CCCN(Cc1ccc(Br)cc1)NC(=O)[C@@H](NC(=O)OC)C(C)(C)C)Cc1ccccc1)C(C)(C)C`: the Ki (protein: PROTEASE, PDB entry 3zps) was 0.005 µM (active). Take `C=CCNC(=O)[C@@H](NC(=O)[C@@](O)(CCCN(Cc1ccc(-c2cccs2)cc1)NC(=O)[C@@H](NC(=O)OC)C(C)(C)C)Cc1ccc(CC=C)cc1)C(C)C`: the Ki (protein: HIV-1 protease, PDB entry 4cpr) is 0.035 µM (active). Take `C=CCNC(=O)[C@@H](NC(=O)[C@@](O)(CCCN(Cc1ccc(-c2cccnc2)cc1)NC(=O)[C@@H](NC(=O)OC)C(C)(C)C)Cc1ccc(CC=C)cc1)C(C)C`: the Ki (protein: HIV-1 protease, PDB entry 4cpq) is 0.018 µM (active). Regarding `CCCNC(=O)[C@@H](NC(=O)[C@@](O)(CCCN(Cc1ccc(-c2ccncc2)cc1)NC(=O)[C@@H](NC(=O)OC)C(C)(C)C)Cc1ccc(CCC)cc1)C(C)C`, the Ki (protein: HIV-1 protease, PDB entry 4cp7) is 0.0078 µM (active).

For the molecule `CC1=C(C(=O)O)N[C@@H]([C@@H](C=O)NC(=O)Cc2cccs2)SC1`, where the note is “protein: Carboxylesterases, PDB entry 4ivk”, the Ki is 140 µM (active).

Consider `Cc1cc(C)nc(N)n1`, for which, under “protein: PDE10A2, PDB entry 4llx”, the Ki is 1300 µM (active). As to `CNc1nc2cc3nc[nH]c(=O)c3cc2[nH]1`, the Ki is 2.9 µM (active) (protein: Queuine tRNA-ribosyltransferase, PDB entry 3GEV) and 4.1 µM (active) (protein: Queuine tRNA-ribosyltransferase, PDB entry 3V0Y). For the molecule `CC[C@H]1NC(=O)[C@H](CCCNC(N)N)NC(=O)CNC(=O)[C@H](CCCNC(N)N)NC(=O)[C@@H]2CSCc3cc(cc(c3)CSC[C@@H](C(=O)NCC(N)=O)NC(=O)[C@H](C)NC(=O)[C@H](CO)NC1=O)CSC[C@H](NC(=O)[C@H](C)N)C(=O)N[C@@H](CO)C(=O)N[C@@H](CCCNC(N)N)C(=O)N[C@@H](Cc1ccc(O)cc1)C(=O)N[C@@H](CCC(=O)O)C(=O)N[C@@H](C(C)C)C(=O)N[C@@H](CC(=O)O)C(=O)N2`, under “protein: Urokinase-type plasminogen activator (C299A, N322Q mutation), PDB entry 4jk6”, the Ki is 0.064 µM (active). As for `CC(C)[C@@H]1NC(=O)[C@H](CCC(=O)O)NC(=O)[C@H](Cc2ccc(O)cc2)NC(=O)[C@H](CCCNC(N)N)NC(=O)[C@H](CO)NC(=O)[C@@H](NC(=O)[C@H](C)N)CSCc2cc3cc(c2)CSC[C@H](NC(=O)[C@H](CC(=O)O)NC1=O)C(=O)N[C@@H](CCCNC(N)N)C(=O)NCC(=O)N[C@@H](CCCNC(N)N)C(=O)N[C@H](CO)C(=O)N[C@@H](CO)C(=O)N[C@@H](C)C(=O)N[C@H](C(=O)NCC(N)=O)CSC3`, the Ki (protein: Urokinase-type plasminogen activator (C122A, N145Q mutation), PDB entry 4jk5) is 0.028 µM (active). Regarding `NC1=NC2=NC[C@@H](CNc3ccc(C(=O)N[C@@H](CCC(=O)O)C(=O)O)cc3)N(C=O)C2C(=O)N1` (stereo partly drawn), where the note is “protein: Serine hydroxymethyltransferase, putative SHMT, PDB entry 4oyt”, the Ki is 1550 µM (active). Turning to `C[C@]12CC[C@@H](O)C[C@@H]1CC[C@@H]1[C@@H]2CC[C@]2(C)C=CC[C@@H]12`, for the setting “protein: Mus musculus constitutive androstane receptor, PDB entry 1xnx”, the inhibitory constant (Ki) is 0.416 µM (active).

For the molecule `C[C@@H](NC(=O)CCCC[C@@H](N)C(=O)O)[C@H](O)C(F)(F)F`, the Ki (protein: D-ALANYL-D-ALANINE CARBOXYPEPTIDASE, PDB entry 3zcz) was 0.17 µM (active).

`Cc1cc(C)c(Nc2nc(Nc3ccc(C#N)cc3)nc(OCCCN3CCOCC3)n2)c(C)c1`: for the setting “protein: HIV-1 reverse transcriptase, p66 subunit RT52A, PDB entry 4o44”, the Ki is 0.014 µM (active). Consider `CC(C)N1CCC(C(=O)Nc2c(OCCCO[C@@H]3O[C@H](CO)[C@@H](O)[C@H](O)[C@H]3O)cccc2OCc2cc(-c3ccc(Cl)s3)on2)CC1`, for which, where the note is “protein: Alpha Thrombin, hfIIa, PDB entry 4n3l”, the Ki is 0.1 µM (active). Take `Nc1cc(Cl)nc(N)n1`: where the note is “protein: PDE10A2, PDB entry 4ms0”, the Ki was 410 µM (active). Regarding `CCCCCCCCOc1cccc(CSc2ccc(Br)cc2C(=O)O)c1`, the Ki (protein: Dehydrosqualene synthase, PDB entry 3tfv) is 0.08 µM (active). Take `CC(C)Nc1cc(=O)n(-c2ccccc2)nc1-c1ncn[nH]1`: for the setting “protein: MEMBRANE PRIMARY AMINE OXIDASE, PDB entry 4btx”, the Ki was 0.29 µM (active).

Regarding `c1ccc(-c2nc(N3CCOCC3)c3sccc3n2)cc1`, the Ki (protein: 3-OXOACYL-[ACYL-CARRIER-PROTEIN] REDUCTASE FABG, PDB entry 4bny) is 0.08 µM (active). As to `O=C(O)C1=C[C@H]2OCC=C[C@@](O)(C1)[C@H]2O`, under “protein: SHIKIMATE KINASE, PDB entry 4bqs”, the Ki is 62 µM (active).

What is called Ki is a measure of affinity in units of concentration, obtained from inhibition or displacement.
